Screening results deposited in PubChem BioAssay by The Scripps Research Institute Molecular Screening Center.
A selection: hits, their analogues and other compounds. The true share with any hit is near 3.5%.
MITF inh = inhibitors of human MITF; O75030; AlphaScreen MITF homodimerization, bead proximity signal; inhibition, % at 2.6 µM; 0.91% of 650,000 active; AID 1259374; in the data active = inhibition above about 50%;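 note: 0% = vehicle wells with protein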
GPR151 ag = human GPR151 activation | activation, % at 11.2 µM | PathHunter beta-arrestin GPR151 cells, luminescence | 1% of 650,000 active; in the data active = activation above about 4.9%;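 note: 0% = median of compound wells and 100% = cells with positive control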
Target sequence (Q8TDV0 whole entry, looked up): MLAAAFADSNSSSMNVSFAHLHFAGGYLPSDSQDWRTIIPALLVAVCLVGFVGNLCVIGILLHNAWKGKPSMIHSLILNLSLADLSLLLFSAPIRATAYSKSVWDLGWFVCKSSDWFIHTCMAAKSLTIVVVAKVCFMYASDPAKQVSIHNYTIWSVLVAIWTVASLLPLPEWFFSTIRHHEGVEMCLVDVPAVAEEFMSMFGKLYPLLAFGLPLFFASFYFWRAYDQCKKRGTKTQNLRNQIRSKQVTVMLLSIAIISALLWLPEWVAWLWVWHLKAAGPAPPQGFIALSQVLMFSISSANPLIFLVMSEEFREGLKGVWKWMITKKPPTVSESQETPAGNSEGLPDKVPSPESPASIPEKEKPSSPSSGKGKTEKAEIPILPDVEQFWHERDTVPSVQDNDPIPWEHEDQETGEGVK
FBW7 act = activators of human E3 ligase FBW7; Q969H0; AlphaScreen FBW7–phospho-cyclin E peptide binding, activator screen; normalized activity (activation), % at 26.1 µM; 0.13% of 650,000 active; AID 1259310; in the data active = normalized activity above about 1.9%;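 note: purified mutant Fbw7 with reduced substrate affinity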
TEAD-YAP inh = TEAD-YAP interaction inhibition; HEK-TIYL cells, TEAD-Gal4/YAP UAS-luciferase luminescence; inhibition, % at 9.12 µM; 1.4% of 640,000 active; in the data active = inhibition above about 32%;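 note: 0% = median of test compound wells and 100% = reference inhibitor wells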
MITF confirm = confirmation of human MITF inhibitors | shares compounds with MITF inh | AlphaScreen MITF homodimerization, biotin/His-MITF beads | inhibition, % at 2.6 µM | 16% of 4,700 active;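 active = inhibition above a cutoff derived from the DMSO control wells, cut at about 28% in these data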;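 note: 0% = MITF dimer wells with DMSO only; inhibitors lower the bead chemiluminescence by keeping MITF from dimerizing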
AS interf ctr = AlphaScreen optical interference, counter-screen; shares compounds with MITF inh; LysRS AlphaScreen counterscreen, signal interference, triplicate; inhibition, % at 2.6 µM; 7.6% of 4,700 active;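 active = inhibition above a cutoff derived from the DMSO control wells, cut at about 30% in these data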
The depositor's hits bear a star.

How did CCCNS(=O)(=O)c1ccc(OCC(=O)Nc2ccc(Oc3ccccc3)cc2)cc1 do in these assays?
MITF inh: -9; GPR151 ag: -1; FBW7 act: 0; TEAD-YAP inh: 2

What do the screens show for `COC(=O)c1ccc(CN2CCN(Cc3nc4ccccc4n3Cc3ccccc3)CC2)o1`?
MITF inh: 67*; GPR151 ag: 0; FBW7 act: -1; TEAD-YAP inh: -12; MITF confirm: 11; AS interf ctr: 27

How did CCCS(=O)(=O)N1CCN(C2CCCCC2)CC1 do in these assays?
MITF inh: 53*; GPR151 ag: -2; FBW7 act: 0; TEAD-YAP inh: 3; MITF confirm: 6; AS interf ctr: 17

Results for O=C1NC(=O)C(CCCCC2(c3ccccc3)NC(=O)NC2=O)(c2ccccc2)N1 (configuration not stated) ?
MITF inh: -6; GPR151 ag: 0; FBW7 act: 1; TEAD-YAP inh: 0

Results for Cc1nc(NCCCn2ccnc2)c2c(-c3cccs3)csc2n1 ?
MITF inh: 64*; GPR151 ag: 1; FBW7 act: 0; TEAD-YAP inh: 1; MITF confirm: 6; AS interf ctr: -2

What do the screens show for `CN1CCN(CCOCCOc2ccc(C(C)(C)C)cc2)CC1`?
MITF inh: 65*; GPR151 ag: 1; FBW7 act: 0; TEAD-YAP inh: 3; MITF confirm: 4; AS interf ctr: 19

How did Cc1nc(SCc2ccc(Cl)c(Cl)c2)n[nH]1 do in these assays?
MITF inh: 17; GPR151 ag: -1; FBW7 act: 0; TEAD-YAP inh: 8

Results for O=C1CC(c2ccccc2)=NO1 ?
MITF inh: 56*; GPR151 ag: -1; FBW7 act: 0; TEAD-YAP inh: -6; MITF confirm: 13; AS interf ctr: 12

What do the screens show for `CCN1CCN(CCCCOc2ccc(C#N)cc2)CC1`?
MITF inh: 66*; GPR151 ag: -1; FBW7 act: 0; TEAD-YAP inh: 5; MITF confirm: 4; AS interf ctr: 13

What do the screens show for `Cc1nnc(NC(=O)c2ccccc2Cl)s1`?
MITF inh: 14; GPR151 ag: 0; FBW7 act: 0; TEAD-YAP inh: -33

Results for COc1ccc(NCc2ccc(C(=O)O)o2)cc1 ?
MITF inh: 28; GPR151 ag: -1; FBW7 act: 0; TEAD-YAP inh: -3

What do the screens show for `COc1ccc(CN2CCC(N3CCCC3)CC2)cc1`?
MITF inh: 52*; GPR151 ag: 0; FBW7 act: 0; TEAD-YAP inh: -2; MITF confirm: 3; AS interf ctr: 3

Results for O=C(Nc1cccc(N2CCC(NCc3cnn(-c4ccccc4)n3)CC2)c1)C1CC1 ?
MITF inh: 4; GPR151 ag: 0; FBW7 act: 0; TEAD-YAP inh: 4

What do the screens show for `COc1ccccc1C(=O)NC(=S)NNC(=O)c1ccccc1C`?
MITF inh: 17; GPR151 ag: 0; FBW7 act: 0; TEAD-YAP inh: -8

Results for CCOC(=O)c1cnc(SCc2nc(N)nc(Nc3ccccc3)n2)nc1N ?
MITF inh: 0; GPR151 ag: 3; FBW7 act: 0; TEAD-YAP inh: 13

How did COc1ccc(/C(N)=N/OC(=O)CN(C)S(=O)(=O)c2ccc(Cl)cc2)cc1OC do in these assays?
MITF inh: -4; GPR151 ag: 0; FBW7 act: 0; TEAD-YAP inh: 0

How did CCOc1ccccc1NS(=O)(=O)c1ccc(Br)c(OC)c1 do in these assays?
MITF inh: -9; GPR151 ag: 0; FBW7 act: 0; TEAD-YAP inh: 5

How did O=C1CSC(=Nc2cccc(Br)c2)N1 do in these assays?
MITF inh: 53*; GPR151 ag: 0; FBW7 act: 1; TEAD-YAP inh: -5; MITF confirm: -21; AS interf ctr: -8

How did O=C(c1ccc(N2CCCCCC2)c([N+](=O)[O-])c1)N1CCOCC1 do in these assays?
MITF inh: 7; GPR151 ag: -1; FBW7 act: 0; TEAD-YAP inh: -2

How did Cc1ccc(CN2CCN(S(=O)(=O)c3ccccc3[N+](=O)[O-])CC2)cc1 do in these assays?
MITF inh: 58*; GPR151 ag: 2; FBW7 act: 0; TEAD-YAP inh: 8; MITF confirm: 12; AS interf ctr: 21

How did COc1ccc(CN2CCCC(N3CCN(c4ccccc4OC)CC3)C2)cc1O (configuration not stated) do in these assays?
MITF inh: -2; GPR151 ag: 1; FBW7 act: 0; TEAD-YAP inh: -1

What do the screens show for `COc1ccc(OC)c(-n2cnc3cc(C(=O)NCc4ccco4)ccc32)c1`?
MITF inh: 75*; GPR151 ag: 0; FBW7 act: 0; TEAD-YAP inh: -12; MITF confirm: 20; AS interf ctr: 6

What do the screens show for `Cc1cc(C(=O)COC(=O)c2cc(Cl)cc(Cl)c2)c(C)n1C`?
MITF inh: -1; GPR151 ag: -1; FBW7 act: 0; TEAD-YAP inh: -8

Results for COC(=O)c1ccc(CN(C)C2CCN(C)CC2)cc1 ?
MITF inh: 57*; GPR151 ag: 0; FBW7 act: 0; TEAD-YAP inh: -5; MITF confirm: 11; AS interf ctr: 16

How did CCSc1nc2c(c(=O)[nH]1)C(c1ccc(O)c(OC)c1)C1=C(CCCC1=O)N2 (configuration not stated) do in these assays?
MITF inh: 61*; GPR151 ag: -1; FBW7 act: 0; TEAD-YAP inh: 1; MITF confirm: 0; AS interf ctr: 8

Results for Cc1ccc(OCCCN2CCCCC2)c([N+](=O)[O-])c1 ?
MITF inh: 87*; GPR151 ag: -1; FBW7 act: 0; TEAD-YAP inh: -28; MITF confirm: -5; AS interf ctr: 10

What do the screens show for `O=C(Nc1cc(Oc2ccc3c(c2)CCC3)cc([N+](=O)[O-])c1)c1cc2nc(-c3cccs3)cc(C(F)(F)F)n2n1`?
MITF inh: 2; GPR151 ag: -1; FBW7 act: 0; TEAD-YAP inh: -3

What do the screens show for `N#Cc1c(C#N)c(N)n(N)c1N`?
MITF inh: 94*; GPR151 ag: 1; FBW7 act: -1; TEAD-YAP inh: -2; MITF confirm: 95*; AS interf ctr: 73*

What do the screens show for `Cc1cc(=O)n(C)c(=O)n1CCCNC(C)c1ccccc1` (configuration not stated)?
MITF inh: 84*; GPR151 ag: -1; FBW7 act: 0; TEAD-YAP inh: 7; MITF confirm: 6; AS interf ctr: 22

What do the screens show for `N#Cc1c(-c2ccc(Br)cc2)cc(C2CC2)nc1SCC(=O)c1ccccc1`?
MITF inh: 66*; GPR151 ag: 0; FBW7 act: 0; TEAD-YAP inh: -4; MITF confirm: -7; AS interf ctr: 16
